According to PubChem BioAssay (NCATS):
The source made the active and inactive calls. Calls come from the whole dose curve; as a rule, active = well fitted curve in the direction sought with a large enough effect; inactive = no such curve, though single readings can be large or run the other way.

Assay: qHTS for small molecule inhibitors of Yes1 kinase: Counter Assay (AID 686950);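 note: no kinase present so only ADP-Glo detection of a fixed ADP amount is tested; luminescence from ADP-Glo reporting ADP in a fixed ATP and ADP mixture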
Conditions: series mostly up to 76.9 µM
Procedure, shortened: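 ADP-Glo luminescence read after a 60 min room-temperature incubation of compound with an ATP/ADP mix (0.08 mM/0.02 mM) and no kinase, following a 20 min compound preincubation. Signal scaled between ATP+ADP (max) and 0.1 mM ATP-only (min) wells; Tris pH 7.5, Mg2+, DTT.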

SMILES	outcome
Clc1ccc(CNc2nccc(-c3cnn4ncccc34)n2)cc1	inactive
Cc1ccc(NC(=O)CC2CC2)cc1-c1ccc(C(=O)NCC2CC2)cc1	inactive
Nc1nccc(-c2c(-c3ccc(F)cc3)ncn2C2CCNCC2)n1	inactive
COc1cc(Nc2nccc(Nc3ccc4c(C)[nH]nc4c3)n2)cc(OC)c1OC	inactive
COc1cc(Nc2ncc3c(C)nc(-c4cccc(Oc5ccccc5)c4)n3n2)cc(OC)c1OC	inactive
Cc1ccc2c(-c3ccnc(Nc4cccc(C(F)(F)F)c4)n3)c(-c3ccccc3)nn2n1	inactive
Fc1ccc(-c2ncn(C3CCNCC3)c2-c2ccnc(Oc3ccc(Oc4ccccc4)cc3)n2)cc1	inactive
COc1cc(Nc2nccc(-c3cnn4ncccc34)n2)cc(OC)c1	inactive
COc1cc(C)c(N(C)C(=O)CN(C)C)cc1Nc1nc(Nc2cccc(F)c2C(N)=O)c2cc[nH]c2n1	inactive
CCc1cccc(CC)c1C=Cc1cncc(C(=O)NC)c1	inactive
CN1CCC(C(=O)Nc2n[nH]c3nnc(-c4ccccc4)cc23)CC1	inactive
NS(=O)(=O)c1ccc(N=Nc2c(O)[nH]c3ccc(Cl)cc23)cc1	inactive
CN(C)CCNC(=O)Nc1ccc(N(C)c2ccnc(Nc3ccc(CS(C)(=O)=O)cc3)n2)cc1	inactive
O=C1NC(=O)C(c2ccc(Cl)cc2)=C1Nc1ccc(Cl)c(C(=O)O)c1	inactive
CC(C)c1ccc(Nc2nccc(-c3cnn4ncccc34)n2)cc1	inactive
CN(C)C(=O)OC1CNC(C#Cc2cc3ncnc(Nc4ccc(OCc5cccc(F)c5)c(Cl)c4)c3s2)C1 (stereo not given)	inactive
C#Cc1cccc(Nc2ncnc3ccc(OCCCCNCCS(C)(=O)=O)cc23)c1	inactive
CN(c1ccc(NC(=O)Nc2c(Cl)cccc2Cl)cc1)c1ccnc(Nc2cccc(CS(C)(=O)=O)c2)n1	inactive
Cc1ccc2c(-c3ccnc(Nc4ccccc4)n3)c(-c3ccc(F)cc3)nn2n1	inactive
c1ccc(Oc2ccc(Nc3ncc(-c4ccccc4)o3)cc2)cc1	inactive

SMILES	outcome
CCn1c(-c2nonc2N)nc2cncc(C(=O)N3CCNCC3)c21	inactive
CS(=O)(=O)Nc1ccc(N=Cc2c(O)[nH]c3ccccc23)cc1	inactive
ON=C1CCc2cc(-c3nc(C4CCNCC4)[nH]c3-c3ccncc3)ccc21	inactive
O=C1NC(=O)C(c2cccc(Cl)c2)=C1Nc1ccc(O)c(Cl)c1	inactive
CS(=O)(=O)CCNCc1ccc(-c2ccc3ncnc(Nc4ccc(OCc5ccccc5)c(Br)c4)c3c2)o1	inactive
NS(=O)(=O)c1ccc(N=Nc2c(O)[nH]c3cccc(CCc4ccncc4)c23)cc1	inactive
c1ccc(COc2ccc(Nc3ncnc4ccc(-c5ccco5)cc34)cc2)cc1	inactive
CC1=C(C(=O)Nc2cc(Cl)c3[nH]ncc3c2)C(c2ccc(C(F)(F)F)cc2)CC(=O)N1 (stereo not given)	inactive
CCc1cccc(NC(=O)Nc2ccc(Oc3ccc4nc(NC(=O)OC)[nH]c4c3)cc2)c1	inactive
Nc1ccc(C#Cc2cncnc2Nc2ccc(OCc3cccc(F)c3)c(Cl)c2)cc1	inactive
CCS(=O)(=O)c1ccc(OC)c(Nc2ncc(-c3cccc(OC)c3)o2)c1	inactive
Fc1cccc(COc2ccc(Nc3ncnc4sc(-c5ccco5)cc34)cc2Cl)c1	inactive
COc1ccc(-c2nn3ncccc3c2-c2ccnc(Nc3ccc4c(c3)OCCO4)n2)cc1	inactive
COc1cc(N2CCN(C(C)C)CC2)ccc1Nc1nc(Nc2ccc(F)cc2C(=O)NCC(O)CO)c2cc[nH]c2n1 (stereo not given)	inactive
Nc1ncnc2occ(-c3ccc(NC(=O)Nc4cc(C(F)(F)F)ccc4F)cc3)c12	inactive
O=S1CCN(Cc2ccc(-c3ccc4ncnc(Nc5ccc(OCc6ccccc6)c(Cl)c5)c4c3)o2)CC1	inactive
O=C1NC(=O)C(N2CCc3ccccc32)=C1c1ccc(Cl)cc1	inactive
COc1ccc(CNC(=O)c2ccc(-c3cc(-c4nnc(C)o4)ccc3C)cc2)cc1	inactive
FC(F)(F)CNc1nccc(-c2cnn3ncccc23)n1	inactive
O=C(OC1CNC(C#Cc2cc3ncnc(Nc4ccc(Cc5ccccc5)cc4)c3s2)C1)N1CCOCC1 (stereo not given)	inactive
